# Laboratory results reported in PubChem BioAssay (NCATS).
# Inconclusive results are not listed. Active and inactive are the calls of the source. Calls come from the whole dose curve; as a rule, active = well fitted inhibition curve with a large enough effect; inconclusive = small, poorly fitted or top-dose-only effect; inactive = no such curve, though single readings can be large or run the other way.
# Molecular target: Protein phosphatase 1D (Homo sapiens) (UniProt O15297)
# Assay: RapidFire Mass Spectrometry qHTS Assay for Modulators of WT P53-Induced Phosphatase 1 (WIP1) (AID 1347424)
# Conditions: WIP1 dephosphorylation of phosphopeptide, RapidFire MS; series mostly up to 63 µM
# From the text: Assay Provider (PI): Nathan Coussens Ph. D.
# National Center for Advancing Translational Sciences (NCATS), Rockville, MD
# National Institute of Health (NIH), Bethesda, Maryland
# WT P53-Induced Phosphatase 1 (WIP1) is a member of the magnesium-dependent serine/threonine protein phosphatase (PPM) family and is induced by P53 in response to DNA damage. In several human cancers, the WIP1 protein is overexpressed, which is generally associated with a worse prognosis. Although WIP1 is an attractive therapeutic target, no potent, selective, and bioactive small-molecule modulator with favorable pharmacokinetics has been reported. Phosphatase enzymes are among the most challenging targets for small molecules because of the difficulty of achieving both modulator selectivity and bioavailability. Another major obstacle has been the availability of robust and physiologically relevant phosphatase assays that are suitable for high-throughput screening.
# Here, we describe two orthogonal biochemical WIP1 activity assays that utilize phosphopeptides from native WIP1 substrates. We optimized a RapidFire MS assay to quantify the enzymatically dephosphorylated peptide reaction product in a 384-well format. Additionally, a redshifted Rhodamine-PBP fluorescence assay was optimized in a 1,536-well format to enable real-time WIP1 activity measurements through the detection of the orthogonal reaction product, Pi. We validated these two optimized assays by quantitative high-throughput screening against the National Center for Advancing Translational Sciences (NCATS) Pharmaceutical Collection and used secondary assays to confirm and evaluate inhibitors identified in the primary screen.
# SEQUENCE No. (e.g., 1, 2, 3, etc.); […] (e.g., Cells, Incubation, Reagent, etc.); VALUE; DESCRIPTION
# 1; Reagent; 50 uL; dispensed assay buffer: 0.1% formic acid in water (10 uL : 40 uL) solution in column 1
# 3; Library Compounds; 63 nL; library compounds in DMSO, columns 3-24
# 4; Control Compounds; 63 nL; DMSO in wells I-P, columns 1-2, GSK830371 (10 uM, final) in wells A-H, column 2
# 5; Time; 1 hr; incubation
# 6; Substrate; 2 uL; VEPPL-pS-QETFS (10 uM) in assay buffer, column 2-24
# 7; Time; 5 min; incubation
# 8; Reagent; 2 uL; 0.5% formic acid in water, columns 2-24
# 9; Reagent; 38 uL; VEPPL-S-QETF*S in 0.1% formic acid, columns 2-24
# 10; Detection; mass spec; RapidFire mass spectrometry
# NOTES (numbers refer to sequence above)
# 1, 2, 6; dispensed reagent in White Nunc 384-well PP microplates (264573); assay buffer: 50 mM Tris-HCl pH 7.5, 30 mM MgCl2, 1 mM TCEP, 0.1 mM EGTA, 75 ug/mL BSA.
# 2, 6, 8, 9; Dispensed with BioRaptr (Beckman Coulter)
# 2, 6, 9; Final concentrations: 10 nM WIP1; 2 uM VEPPL-pS-QETFS; 1 uM VEFFL-S-QETF*S
# 3 & 4; Kalypsys Pintool transfer (Wako USA), Tip wash sequence: water, DMSO, methanol, 20 sec vacuum dry.
# 5 & 7; incubation at room temperature
# 10; RapidFire mass spectrometry read using the Agilent RapidFire 360 (Clausse, 2019)
# Clausse V, et al. Physiologically relevant orthogonal assay for the discovery of small-molecule modulators of WIP1 […] in high-throughput screens. J Biol Chem. 2019, 294(46): 17654-17668. doi:10.1074/jbc.RA119.010201
# Chain of Protein phosphatase 1D (Homo sapiens) (O15297 whole entry, looked up): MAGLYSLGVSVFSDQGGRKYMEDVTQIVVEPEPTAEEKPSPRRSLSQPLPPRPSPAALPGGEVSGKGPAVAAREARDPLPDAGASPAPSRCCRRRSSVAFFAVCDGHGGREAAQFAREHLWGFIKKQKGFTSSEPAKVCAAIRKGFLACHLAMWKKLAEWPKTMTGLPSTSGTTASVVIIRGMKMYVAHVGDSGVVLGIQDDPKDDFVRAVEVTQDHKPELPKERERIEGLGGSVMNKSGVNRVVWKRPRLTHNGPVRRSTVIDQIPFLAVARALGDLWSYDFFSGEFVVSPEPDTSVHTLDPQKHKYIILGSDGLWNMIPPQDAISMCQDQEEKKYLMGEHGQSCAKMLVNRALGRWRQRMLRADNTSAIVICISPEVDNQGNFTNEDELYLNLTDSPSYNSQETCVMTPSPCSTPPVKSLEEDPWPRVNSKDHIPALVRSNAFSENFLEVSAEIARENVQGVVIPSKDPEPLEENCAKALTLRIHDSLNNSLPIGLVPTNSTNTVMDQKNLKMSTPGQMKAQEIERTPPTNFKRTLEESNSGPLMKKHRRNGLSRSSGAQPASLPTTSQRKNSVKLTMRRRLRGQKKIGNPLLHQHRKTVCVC
SMILES,outcome,"activity change, negative = inhibition"
Nc1nc(=S)c2[nH]cnc2[nH]1,inactive,–
COc1cccc(N(C)C(=S)Oc2ccc3c(c2)CCCC3)n1,inactive,–
Cc1ccnc2c1NC(=O)c1cccnc1N2C1CC1,inactive,–
O=C(N[C@H](CO)[C@H](O)c1ccc([N+](=O)[O-])cc1)C(Cl)Cl,inactive,–
O=C(NCC1CN(c2ccc(N3CCOCC3=O)cc2)C(=O)O1)c1ccc(Cl)s1 (stereo not given),inactive,–
Clc1ccccc1CN1CCc2sccc2C1,inactive,–
Cc1noc(NS(=O)(=O)c2ccc(N)cc2)c1C,inactive,–
COc1cnc(NS(=O)(=O)c2ccc(N)cc2)nc1,inactive,–
COc1nc(N)nc2c1ncn2[C@@H]1O[C@H](CO)[C@@H](O)[C@@H]1O,inactive,–
COc1ccc(C(=O)CC(=O)c2ccc(C(C)(C)C)cc2)cc1,inactive,–
CNC1CCCN(c2c(F)cc3c(=O)c(C(=O)O)cn(C4CC4)c3c2OC)C1 (stereo not given),inactive,–
CC(C)C[C@H](NC(=O)[C@H](CCc1ccccc1)NC(=O)CN1CCOCC1)C(=O)N[C@@H](Cc1ccccc1)C(=O)N[C@@H](CC(C)C)C(=O)[C@@]1(C)CO1,inactive,–
Cc1onc(-c2ccccc2Cl)c1C(=O)N[C@@H]1C(=O)N2[C@@H]1SC(C)(C)[C@@H]2C(=O)O,inactive,–
CC(=O)[C@H]1CC[C@H]2[C@@H]3CC=C4C[C@@H](O)CC[C@]4(C)[C@H]3CC[C@]12C,inactive,–
CCOc1cc(N)c(Cl)cc1C(=O)NCC1CN(Cc2ccc(F)cc2)CCO1 (stereo not given),inactive,–
CC(C(=O)O)c1ccc2c(c1)CC(=O)c1ccccc1S2 (stereo not given),inactive,–
CC(C)(C)NC(=O)[C@H]1CC[C@H]2[C@@H]3CC[C@H]4NC(=O)C=C[C@]4(C)[C@H]3CC[C@]12C,inactive,–
O=C(O)CSCC(=O)NC1CCSC1=O (stereo not given),inactive,–
CC[C@H](C)C(=O)O[C@H]1C[C@@H](C)C=C2C=C[C@H](C)[C@H](CC[C@@H]3C[C@@H](O)CC(=O)O3)[C@H]21,inactive,–
CCn1cc(C(=O)O)c(=O)c2cc(F)c(N3CCNCC3)nc21,inactive,–

SMILES,outcome,"activity change, negative = inhibition"
CC(C)(C#N)c1cc(Cn2cncn2)cc(C(C)(C)C#N)c1,inactive,–
CCCOc1ccc(C(=O)OCCN(CC)CC)cc1N,inactive,–
CN(CCOc1ccc(CC2SC(=O)NC2=O)cc1)c1ccccn1 (stereo not given),inactive,–
CC(C)OC(=O)OCOP(=O)(CO[C@H](C)Cn1cnc2c(N)ncnc21)OCOC(=O)OC(C)C,inactive,–
COc1ncnc(NS(=O)(=O)c2ccc(N)cc2)c1OC,inactive,–
C[C@@H]1CN(c2c(F)c(N)c3c(=O)c(C(=O)O)cn(C4CC4)c3c2F)C[C@H](C)N1,inactive,–
OC(Cn1cncn1)(Cn1cncn1)c1ccc(F)cc1F,inactive,–
CN1CCN(c2c(F)cc3c(=O)c(C(=O)O)cn4c3c2OCN4C)CC1,inactive,–
COc1cc(NCc2ccc3nc(N)nc(N)c3c2C)cc(OC)c1OC,inactive,–
N[C@@H](C(=O)N[C@@H]1C(=O)N2C(C(=O)O)=C(Cl)CS[C@H]12)c1ccccc1,–,-1.8% [at 12.6 µM] (inactive)
COC(c1ccccc1)(c1ccccc1)[C@H](Oc1nc(C)cc(C)n1)C(=O)O,inactive,–
CC(C)(C)C(=O)OCOP(=O)(COCCn1cnc2c(N)ncnc21)OCOC(=O)C(C)(C)C,inactive,–
COc1cc(NS(=O)(=O)c2ccc(N)cc2)nc(OC)n1,inactive,–
Cn1nnc2c(C(N)=O)ncn2c1=O,inactive,–
C[C@]12C=CC(=O)C=C1CC[C@@H]1[C@@H]2C(=O)C[C@@]2(C)[C@H]1CC[C@]2(O)C(=O)CO,inactive,–
CCc1cc(C(N)=S)ccn1,inactive,–
CC[C@H](NC(C)C)[C@H](O)c1ccc(O)c2[nH]c(=O)ccc12,inactive,–
O=C(O)c1ccc(-n2nc(-c3ccccc3O)nc2-c2ccccc2O)cc1,inactive,–
CCOC(=O)[C@H](CCc1ccccc1)N[C@H]1CS[C@H](c2cccs2)CN(CC(=O)O)C1=O,inactive,–
C[C@@H]1C[C@H]2[C@@H]3CCC4=CC(=O)C=C[C@]4(C)[C@@]3(Cl)[C@@H](O)C[C@]2(C)[C@@]1(OC(=O)c1ccco1)C(=O)CCl,inactive,–
